From PubChem BioAssay (NCATS) come the findings set out here.

What all share (test): qHTS profiling for inhibitors of Plasmodium falciparum proliferation (AID 504749); also: nearly all actives have a fitted effect of over 60% in size
Common to all, as to settings: P. falciparum in erythrocytes, SYBR Green DNA, 72 h; series mostly up to 28.7 µM
(In general: In qHTS, concentration-response curves come from the screen itself.)

The subject of assay [1] is CP203. A digest of the protocol: (§1)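 P. falciparum-infected erythrocytes (0.3% parasitemia, 2.5% hematocrit) incubated with compound 72 h at 37 C, 5% CO2. Parasite DNA detected by SYBR Green after lysis, overnight at room temperature; normalised to 0.29 uM artemisinin and DMSO.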
Assay [2] deals with CP211. The essentials:
as §1

Assay [3] deals with CP215. A digest of the protocol: as §1
Assay [4] concerns CP217. The essentials:
as §1

The subject of assay [5] is CP237. The essentials: as §1
Assay [6] concerns CP238. The essentials: as §1
Assay [7] relates to CP247. A digest of the protocol:
as §1

Assay [8] concerns CP250. A digest of the protocol:
as §1

Assay [9] deals with CP252. A digest of the protocol:
as §1

Assay [10] relates to CP256. A digest of the protocol:
as §1

Records with an inconclusive call do not appear. Active and inactive are the calls of the source. Calls follow the shape of the dose curve; as a rule, active = well fitted inhibition curve with a large enough effect; inconclusive = small, poorly fitted or top-dose-only effect; inactive = flat fitted curve, though single readings scatter. Where a SMILES comes first, the peptide text is derived from it. Bridges are numbered along the chain shown (N, C = ends). [ ]: non-standard residue; d: D form. hArg = N=C(N)NCCCC[C@H](N)C(=O)O; Mpa = O=C(O)CCS
Potency is read from the fitted curve at half-maximal effect.

Regarding `CNCc1ccccc1`, the Potency entry in assay [1], in [3], in assay [5], in [6], in assay [7] and in [8] was “inactive” throughout. Besides, the outcome in [2], in assay [4], in assay [9] and in [10] was inactive.
As for `Nc1ncnc2c1ncn2[C@@H]1O[C@H](COP(=O)(O)O)[C@@H](O)[C@H]1O`, the Potency entry in assay [1], in [3], in assay [5], in assay [6], in assay [7] and in assay [8] was “inactive” throughout. The molecule was classed as inactive in assay [2], in assay [4], in assay [9] and in assay [10].
Turning to `COc1cc(C(=O)NCCCCCC(=O)O)cc(OC)c1OC`, the Potency result in [1], in assay [3], in [5], in assay [6], in assay [7] and in [8] was “inactive” throughout. For the same molecule, the result in [2], in assay [4], in assay [9] and in assay [10] was inactive.
Take `O=C(CCBr)N1CCN(C(=O)CCBr)CC1`: the Potency entry in assay [1], in assay [3], in assay [5], in assay [6], in assay [7] and in [8] was “inactive” throughout. For the same molecule, the call in [2], in [4], in assay [9] and in assay [10] was inactive.
Regarding `O=C(O)Cc1cn(-c2ccccc2)nc1-c1ccc(Cl)cc1`, the Potency result in assay [1], in assay [3], in assay [5], in assay [6], in [7] and in [8] was “inactive” throughout. Further, the outcome in assay [2], in assay [4], in [9] and in assay [10] was inactive.
As to `CC(=O)N[C@@H](Cc1ccc(O)cc1)C(=O)O`, the Potency entry in [1], in assay [3], in [5], in assay [6], in [7] and in assay [8] was “inactive” throughout. In addition, the molecule was classed as inactive in assay [2], in [4] and in assay [9].
In the case of `C[C@@H](N)C(=O)O`, the values for the Potency in [1] and in assay [3] were 9.53 µM (active) and 1.69 µM (active), respectively. In addition, the molecule was classed as inactive in [2], in assay [4], in assay [9] and in assay [10]. The Potency result in assay [5], in [6], in assay [7] and in assay [8] was “inactive” each time.
`O=C(O)c1ccc[n+]([O-])c1`: the Potency entry in [1], in [3], in assay [5], in [6], in assay [7] and in assay [8] was “inactive” each time. Moreover, the result in assay [2], in assay [4], in assay [9] and in [10] was inactive.
As to `N[C@@H](Cc1ccc(O)cc1)C(=O)O`, the Potency entry in [1], in [3], in [5], in assay [6], in assay [7] and in assay [8] was “inactive” each time. Further, the result in assay [2], in assay [4], in [9] and in assay [10] was inactive.
In the case of `CC(=O)Nc1cccc(O)c1`, the Potency result in assay [1], in assay [3], in assay [5], in assay [6], in [7] and in [8] was “inactive” each time. In addition, the outcome in assay [2], in assay [4], in [9] and in [10] was inactive.
With `NC(N)=NS(=O)(=O)c1ccc(N)cc1`, the Potency entry in [1], in [3], in assay [5], in assay [6], in [7] and in assay [8] was “inactive” each time. Further, the molecule was classed as inactive in [2], in [4], in assay [9] and in [10].
For the molecule `O=C(/C=C/c1ccccc1)OCc1ccccc1`, the Potency result in assay [1], in assay [3], in [5], in [6], in assay [7] and in assay [8] was “inactive” throughout. The molecule was called inactive in assay [2], in assay [4], in assay [9] and in assay [10].
Consider `CCCCCCCC(=O)OCC(COC(=O)CCCCCCC)OC(=O)CCCCCCC`, for which the Potency entry in assay [1], in [3], in assay [5], in assay [6], in [7] and in [8] was “inactive” each time. Further, the call in assay [2], in assay [4], in assay [9] and in [10] was inactive.
Take `CC(CSC(=O)c1ccccc1)C(=O)N1C[C@@H](Sc2ccccc2)C[C@H]1C(=O)O` (some centres undefined): the Potency result in [1], in [3], in assay [5], in assay [6], in [7] and in assay [8] was “inactive” each time. The call in assay [2], in [4], in assay [9] and in assay [10] was inactive.
As for `CCCCCCCC(=O)OCC(O)CO` (centres undefined), the Potency entry in assay [1], in assay [3], in assay [5], in [6], in [7] and in assay [8] was “inactive” in each case. For the same molecule, the result in [2], in [4], in [9] and in assay [10] was inactive.
On to `CC(=O)SC[C@@H](Cc1ccccc1)C(=O)NCC(=O)OCc1ccccc1`, for which the Potency result in assay [1], in assay [3], in assay [5], in assay [6], in assay [7] and in assay [8] was “inactive” in each case. The call in assay [2], in assay [4], in assay [9] and in assay [10] was inactive.
Turning to `COc1ccccc1OC(=O)Oc1ccccc1OC`, the Potency result in assay [1], in [3], in assay [5], in assay [6], in [7] and in [8] was “inactive” throughout. Besides, the result in [2], in [4], in assay [9] and in [10] was inactive.
Regarding `CC(C)=CCC/C(C)=C/CO`, the Potency result in [1], in [3], in assay [5], in assay [6], in assay [7] and in assay [8] was “inactive” throughout. Besides, the outcome in [2], in assay [4], in assay [9] and in [10] was inactive.
For the molecule `CCN(CC)C(=O)c1cccc(C)c1`, the Potency result in [1], in [3], in [5], in assay [6], in assay [7] and in assay [8] was “inactive” in each case. Moreover, the result in [2], in [4], in assay [9] and in [10] was inactive.
Consider `CC(=O)Nc1ccccc1`, for which the Potency entry in assay [1], in assay [3], in [5], in assay [6], in assay [7] and in [8] was “inactive” throughout. In addition, the molecule was called inactive in assay [2], in assay [4], in [9] and in assay [10].
In the case of `O=c1[nH]cnc2nc[nH]c12`, the Potency entry in [1], in assay [3], in [5], in [6], in [7] and in assay [8] was “inactive” throughout. Also, the result in [2], in assay [4], in assay [9] and in assay [10] was inactive.
Regarding `O=C(OOC(=O)c1ccccc1)c1ccccc1`, the Potency result in [1], in assay [3], in assay [5], in assay [6], in assay [7] and in assay [8] was “inactive” in each case. Moreover, the molecule was classed as inactive in [2], in assay [4], in [9] and in [10].
For `NC(=O)[C@@H]1CSSCCC(=O)N[C@@H](CCCCN=C(N)N)C(=O)NCC(=O)N[C@@H](CC(=O)O)C(=O)N[C@@H](Cc2c[nH]c3ccccc23)C(=O)N2CCC[C@H]2C(=O)N1` ([Mpa][hArg]GDWPC-NH2; disulfide 1-7), the Potency entry in assay [1], in assay [3], in assay [5], in [6], in assay [7] and in [8] was “inactive” in each case. For the same molecule, the molecule was called inactive in assay [2], in assay [4], in assay [9] and in [10].
